From PubChem
In the library only some 4.1% were active in any assay of this set; here they are far more common.
KLF5 inhibitor: suppresses KLF5 promoter-driven expression | DLD-1 KLF5 promoter-luciferase reporter, luminescence | inhibition, % at 5 µM | 290,000 tested, 0.23% active | AID 1700;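 active = inhibition above a per-plate limit of that plate's mean compound inhibition plus 3 SD, cut at about 60% in these data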;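 also: higher means less KLF5 promoter-driven luciferase light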
697 NFkB inh: lowers PMA/ionomycin-induced NF-kB signal in 697 B cells | 697 B-cell NF-kB luciferase reporter, 16 h | inhibition, % at 4 µM | 330,000 tested, 0.33% active | AID 435022; in the data active = inhibition above about 35%
Jurkat NFkB inh: inhibitors of the PMA/ionomycin-induced NF-kB reporter in Jurkat cells. PMA/ionomycin-induced NF-kB luciferase reporter, luminescence. inhibition, % at 4 µM. 330,000 tested, 0.53% active. AID 435003; in the data active = inhibition above about 50%
Mdm2-MdmX inh: human Mdm2/MdmX binding inhibition; AID 485346; O15151+Q00987; SaOS-2 split-luciferase Mdm2/MdmX complementation, luminescence; 330,000 tested, 3% active; inhibition, % at 8 µM;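 active = inhibition of at least 50% at 8 µM in the primary screen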
Target sequence (O15151 whole entry, looked up): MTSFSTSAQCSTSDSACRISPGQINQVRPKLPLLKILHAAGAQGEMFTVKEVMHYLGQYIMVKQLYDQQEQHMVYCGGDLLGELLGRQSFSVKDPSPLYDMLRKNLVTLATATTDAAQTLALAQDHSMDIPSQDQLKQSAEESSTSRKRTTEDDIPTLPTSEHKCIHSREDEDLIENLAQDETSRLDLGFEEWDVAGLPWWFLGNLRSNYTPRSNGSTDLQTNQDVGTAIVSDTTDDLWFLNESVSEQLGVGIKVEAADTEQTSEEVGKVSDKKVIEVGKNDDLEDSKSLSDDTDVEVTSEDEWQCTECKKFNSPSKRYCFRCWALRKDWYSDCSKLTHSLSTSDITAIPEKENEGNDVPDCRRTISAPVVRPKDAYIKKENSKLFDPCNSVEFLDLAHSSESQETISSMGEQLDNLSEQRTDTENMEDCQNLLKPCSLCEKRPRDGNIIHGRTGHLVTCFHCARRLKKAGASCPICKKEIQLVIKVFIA
Target sequence (Q00987 whole entry, looked up): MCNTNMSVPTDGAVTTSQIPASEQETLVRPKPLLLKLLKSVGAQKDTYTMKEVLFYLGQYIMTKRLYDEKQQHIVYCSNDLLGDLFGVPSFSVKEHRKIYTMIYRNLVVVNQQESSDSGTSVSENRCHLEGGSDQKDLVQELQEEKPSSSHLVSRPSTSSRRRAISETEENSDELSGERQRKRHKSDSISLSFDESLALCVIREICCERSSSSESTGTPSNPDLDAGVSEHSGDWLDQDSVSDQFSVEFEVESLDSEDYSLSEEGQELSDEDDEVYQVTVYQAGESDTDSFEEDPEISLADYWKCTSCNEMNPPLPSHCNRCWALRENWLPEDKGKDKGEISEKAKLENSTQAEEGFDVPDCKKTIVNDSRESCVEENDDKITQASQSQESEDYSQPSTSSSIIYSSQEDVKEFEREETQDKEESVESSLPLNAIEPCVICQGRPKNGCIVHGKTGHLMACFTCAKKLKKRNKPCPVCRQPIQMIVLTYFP
Gli-Sufu block: antagonists of Gli-Sufu signaling; Sufu-KO-LIGHT fibroblasts, Gli luciferase reporter luminescence; inhibition, % at 5 µM; 340,000 tested, 0.74% active; AID 588413;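 active = inhibition above about 55%, limit read from the data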
aSyn UTR inh: MLPCN primary screen, SNCA 5' untranslated region; inhibition, % (tested at 7.5 µM); alpha-synuclein 5'UTR reporter, inhibitor activity; 300,000 tested, 0.82% active; in the data active = inhibition above about 60%;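 also: H4 neuroglioblastoma cells stably carrying SNCA 5'UTR luciferase fusion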
697 NFkB conf: inhibitors of the PMA/ionomycin-induced NF-kB reporter in 697 B cells, retest; 697 B-cell NF-kB luciferase, 16 h; 2,000 tested, 35% active; shares compounds with 697 NFkB inh; inhibition, % at 4 µM; AID 449746; in the data active = inhibition mostly above about 28%, no sharp cut-off; inactive = mostly below about 22%
A number is an active result; - = inactive; . = not tested or not shown.

SMILES	KLF5 inhibitor	697 NFkB inh	Jurkat NFkB inh	Mdm2-MdmX inh	Gli-Sufu block	aSyn UTR inh	697 NFkB conf
COCCNC(=S)N1CCC(NC(=O)c2ccco2)CC1	-	-	-	-	-	-	.
Cc1nc2c(ccc3nc(NC(=O)c4ccc5c(c4)OCCO5)sc32)s1	-	-	-	-	-	-	-
C=CCNC(=O)c1ccc(-c2nc3ccccc3nc2-c2ccccc2)cc1	.	-	-	-	-	-	.
CC1CCN(c2cc(N3CCN(C(=O)c4ccc(F)c(F)c4)CC3)c([N+](=O)[O-])cc2F)CC1	-	38.3	-	-	-	-	-
O=C(Cn1ncc2c([nH]c3ccccc32)c1=O)NCC1CCN(Cc2ccccc2F)CC1	-	-	-	-	-	-	.
Cc1ccc(NC(=S)c2nc3ccccc3s2)cc1	-	-	-	-	-	-	-
Cc1cc(Oc2ccc(N)cn2)cc(C)c1Cl	-	-	-	-	-	-	.
O=C(O)COc1ccc(-c2nccc(-c3ccccn3)n2)cc1	-	51.6	-	-	-	72.1	56.5
COc1ccc(-c2csc(Nc3cccc(C)n3)n2)cc1	-	-	-	-	-	-	-
O=C(CN1CCSCC1)N/N=C/c1cccc(Cl)c1	-	-	-	-	-	-	.
O=C(Nc1ccc2c(c1)OCCO2)C(=O)c1c[nH]c2ccccc12	-	-	-	-	-	-	-
COc1ccc(-c2noc(N3CCC(C(=O)Nc4ccc(F)cc4F)CC3)n2)cc1	-	36.0	-	-	-	-	34.6
O=C1NC(c2cc(Cl)cc([N+](=O)[O-])c2O)Nc2ccccc21 (stereo not given)	-	36.0	-	-	-	-	-
Cc1ccc(S(=O)(=O)NCc2ccccc2)cc1C(=O)N(C)Cc1ccc(F)cc1	-	-	-	-	-	-	.
Cc1ccc(-c2noc(-c3cccs3)n2)cc1	-	-	-	-	-	-	-
Oc1cc(O)cc(-c2cc3ccc(O)cc3o2)c1	.	38.3	-	-	-	-	34.6
O=C(Cn1cc(C(=O)c2ccco2)c2ccccc21)NC1CC1	-	-	-	-	-	-	.
Cc1nc(-c2ccc(C(=O)Nc3ccc(F)cc3)cc2)cs1	-	-	-	-	-	-	.
C[C@H](CO)N1C[C@H](C)[C@@H](CN(C)C(=O)Nc2ccc(C(F)(F)F)cc2)Oc2c(NC(=O)Nc3ccc4c(c3)OCO4)cccc2C1=O	.	-	-	-	-	.	.
N#CC(c1ccc(Cl)cc1)c1ccc(Cl)nn1 (stereo not given)	-	-	-	-	-	-	.
Cc1cc(-n2c(C)cc(C(=O)CN3C(=O)C(=O)N(C)C3=O)c2C)no1	.	-	-	-	-	.	.
C(=C\c1nnc(-c2cccs2)o1)/c1ccccc1	-	-	-	-	-	-	-
CCCC[C@@H]1C=C(C(=O)O)[C@H](c2ccc(Br)cc2)N1S(=O)(=O)c1ccc(C)cc1	.	-	-	-	-	.	.
Cn1c(N)c(C(=O)CSc2nc3ccccc3c(=O)n2CCCN2CCOCC2)c(=O)n(C)c1=O	-	-	-	-	-	-	.
COCCCn1c(=O)/c(=C\c2cccc(OC)c2OC)s/c1=C(/C#N)C(=O)Nc1ccc(C(=O)O)cc1	-	43.3	-	-	-	-	36.7
SMILES	KLF5 inhibitor	697 NFkB inh	Jurkat NFkB inh	Mdm2-MdmX inh	Gli-Sufu block	aSyn UTR inh	697 NFkB conf
O=C(c1ccccc1)C(Nc1cccc([N+](=O)[O-])c1)c1ccccc1 (stereo not given)	.	.	.	.	-	.	.
C(#CC1CCCC1)c1ccc2c(c1)COc1c3ccccc3nn1-2	.	-	-	-	-	-	.
Cc1ccc(NC(=O)c2ccc3c(c2)OCCO3)cc1	-	-	-	-	-	-	-
Cc1ccc2sc(NC(=O)CSc3nc(C)cc(C)c3C#N)nc2c1	-	-	-	-	-	-	.
Cc1[nH]n(-c2ccccc2)c(=O)c1/C=N/NC(=O)c1cccc(F)c1	-	-	-	-	-	-	.
CC(C)(C)c1ccc(C(=O)NC2CCN(Cc3ccccc3)CC2)cc1	-	-	-	-	-	-	.
CCOC(=O)C1CCN(c2ncnc3c2cnn3-c2ccc(Cl)cc2)CC1	-	61	-	-	-	65	67
CCC(C)NC(=O)c1c(N)n(/N=C/c2ccccn2)c2nc3ccccc3nc12 (stereo not given)	-	52.1	-	-	-	-	44.3
CC(C)Nc1ccc(Cl)cc1[N+](=O)[O-]	-	-	-	-	.	-	.
CCOc1ccc(N2CC(C(=O)NCCc3c[nH]c4ccc(OC)cc34)CC2=O)cc1 (stereo not given)	-	-	-	-	-	-	.
Cc1ccc(-n2nnnc2CCl)cc1	-	.	.	.	-	-	.
COc1cc(C#Cc2c(-c3cncn3C)n(C)c3ccc(-c4ccc5[nH]ccc5c4)cc23)cc(OC)c1	.	-	-	-	-	.	.
CCc1[nH]nc2c1C(c1ccc(Br)s1)C(C#N)=C(N)O2 (stereo not given)	-	43.1	-	-	-	.	-
COc1cc2[nH]c(Cl)c([N+](=O)[O-])c2cc1OC	-	-	-	-	-	-	.
COC(=O)COc1cccc2c(=O)n(CC(=O)N3CCCCC3)ccc12	-	43.4	-	-	-	-	-
Cc1ccnc(Nc2nc(-c3ccccc3)cs2)c1	-	-	-	-	-	-	-
COc1ccc(CCNC(=O)C(=O)NCC2OCCN2S(=O)(=O)c2ccccc2)cc1OC (stereo not given)	-	-	-	-	-	-	.
CCN(CC)CCOC(=O)c1ccc(NC(=O)COc2cc(=O)n(CC)c3ccccc23)cc1	-	39.3	-	-	-	-	44.8
COc1ccc(NC(=O)CCSCCc2ccccn2)cc1OC	-	-	-	-	-	-	.
Cc1c(C(=O)Nc2ccccc2)cnn1-c1ccccc1	.	-	-	-	-	-	.
COc1ccc(O)c(C(=O)CC(=O)c2ccc(F)cc2)c1	-	-	-	-	-	73.3	-
Cc1ccc(C(=O)Nc2ccc3ccccc3n2)cc1	-	-	-	-	-	-	.
S=C(c1ccc(-c2ccccc2)cc1)N1CCOCC1	-	55	-	-	-	64	-
COc1cc(C(=O)Nc2nc(OC)c(-c3ccccc3)c(OC)n2)cc(OC)c1OC	-	38	-	-	-	-	-
CC1=C(C(=O)OC2CCCCC2)C(c2ccc(F)cc2)NC(=O)N1 (stereo not given)	-	-	-	-	-	-	.
SMILES	KLF5 inhibitor	697 NFkB inh	Jurkat NFkB inh	Mdm2-MdmX inh	Gli-Sufu block	aSyn UTR inh	697 NFkB conf
O=[N+]([O-])c1ccc(N2CCN(CCOc3nonc3-c3ccccc3)CC2)c(Cl)c1	-	-	-	-	-	-	.
COCCN1C(=O)/C(=C/c2ccc(Oc3ccc([N+](=O)[O-])cn3)c(OC)c2)SC1=Nc1ccccc1	-	49.5	-	-	-	-	-
COc1cc2nc(SCC(=O)NC3CC3)n(CCC3=CCCCC3)c(=O)c2cc1OC	-	.	.	.	.	.	.
Cc1cc(C(=O)NNC(=O)NC(C)C)no1	-	-	-	-	-	-	.
C/C(=N\N1CCN(Cc2ccccc2Cl)CC1)c1ccc(F)cc1	-	-	-	-	-	-	.
COc1cc(-c2nc3cccc(C)n3c2NCC2CCCO2)ccc1O (stereo not given)	-	-	-	-	-	-	.
